# Reference: PubChem BioAssay (EPA / NIEHS)
# Several values for one entry are separate records, joined by “and”; a condition that tells them apart may be missing. Identical values can stand only once. Activity calls are given as the source filed them. The calls were made as follows: active = hit-call score of the fitted dose curve at least 0.9, where 1 is the maximum; inactive = score below 0.9.
# Read-out: C-C motif chemokine 2 (Homo sapiens) (UniProt P13500)
# Assay: BSK_KF3CT_MCP1: BioMAP Diversity Plus: KF3CT Assay for Monocyte Chemoattractant Protein 1 (MCP1/CCL2) Biomarker Activity (AID 2283073)
# Conditions: primary human keratinocytes with fibroblasts; actives raise or lower the signal
# Protocol: BSK_KF3CT is a cell-based, multiplexed-readout assay that uses keratinocytes and foreskin fibroblasts, a human skin primary cell co-culture, with measurements taken at 24 hours after chemical dosing in a 96-well plate.BSK_KF3CT_MCP1 is an assay component measured in the BSK_KF3CT assay. It measures MCP-1 antibody related to regulation of gene expression using ELISA technology.Data from the assay component BSK_KF3CT_MCP1 was analyzed into 1 assay endpoint. This assay endpoint, BSK_KF3CT_MCP1, was analyzed with bidirectional fitting relative to DMSO as the negative control and baseline of activity. Using a type of binding reporter, gain or loss-of-signal activity can be used to understand changes in the signaling as they relate to the gene CCL2. Furthermore, this assay endpoint can be referred to as a primary readout, because this assay has produced multiple assay endpoints where this one serves a signaling function. To generalize the intended target to other relatable targets, this assay endpoint is annotated to the cytokine intended target family, where the subfamily is chemotactic factor.
# The levels of cell surface (or secreted, indicated by the prefix "s") biomarker endpoints were measured by ELISA. Overt cytotoxicity to cells in confluent adherent cultures (all systems other than the BT system) was assessed by measuring total protein levels using sulforhodamine B (SRB) staining in parallel cultures at the time of biomarker measurements, indicated as SRB endpoints. For proliferation assays for adherent cell types, individual cell types are cultured at sub-confluence and relative cell numbers quantified by SRB staining at time points optimized for each system (48 h: 3C and CASM3C systems; 72 h: BT and HDF3CGF systems; 96 h: SAg system). SRB was performed by staining cells with 0.1% SRB after fixation with 10% TCA and reading wells at 560 nm.Viability and proliferation of PBMC (T cells) was quantified by Alamar Blue reduction for the SAg and BT systems. For PBMC viability (referred to as PBMC Cytotoxicity within the assay endpoint names), cells were plated (75,000/well in a 96-well plate) and then chemical samples added for 1 h before addition of activators, SEB and TSST-1 (20 ng/mL final concentration each). Cells were incubated for 90 h. Then, Alamar Blue (20 uL/well) (Invitrogen, Cat DAL1100) was added for 6 h, and the plates were read with a fluorescence microplate reader at 546/580 nm (excitation/emission). For PBMC proliferation, cells were plated and activated as above but incubated for only 16 h prior to addition of Alamar Blue. Plates were read after 6 h.
SMILES,outcome,AC50
CSCCC=O,inactive,–
CC(=O)Nc1ccc(C(=O)CCl)cc1,–,28.6 µM (active)
Clc1cc(Cl)c(-c2c(Cl)c(Cl)cc(Cl)c2Cl)cc1Cl,–,10 µM (active)
COc1ccc(OC)c(N=Nc2c(O)ccc3ccccc23)c1,inactive,–
c1ccc(CCc2ccccc2)cc1,–,20 µM (active)
c1ccc2cc(Nc3ccc(Nc4ccc5ccccc5c4)cc3)ccc2c1,inactive,–
O=C1OC[C@H](Cc2cccc(O)c2)[C@H]1Cc1cccc(O)c1,inactive,–
CCN(CC)C(=O)N(CC)CC,inactive,–
CCC(C)c1cc([N+](=O)[O-])cc([N+](=O)[O-])c1OC(=O)OC(C)C (stereo not given),inactive,–
C=C(C)C(=O)OCC(CC)(COC(=O)C(=C)C)COC(=O)C(=C)C,inactive,–
CCCCOC(=O)CCCCCCCC(=O)OCCCC,inactive,–
CC(C=O)Cc1ccc(C(C)(C)C)cc1 (stereo not given),inactive,–
CCOC(=O)C(C#N)=C(c1ccccc1)c1ccccc1,inactive,–
C[C@@H]1CCN(C(=O)[C@H](CCCN=C(N)N)NS(=O)(=O)c2cccc3c2NC[C@H](C)C3)[C@@H](C(=O)O)C1,inactive,–
CS(=O)(=O)c1ccc(C2=C(c3ccccc3)C(=O)OC2)cc1,inactive,–
O=C(Nc1ccc2c(O)c(N=Nc3ccc(N=Nc4ccc(S(=O)(=O)O)cc4)cc3)c(S(=O)(=O)O)cc2c1)c1ccccc1,inactive,–
C=C(C)C(=O)OCCOCCOCCOCCOC(=O)C(=C)C,inactive,–
CC(C)(C)CC(C)(C)c1ccc(OCCOCC[N+](C)(C)Cc2ccccc2)cc1,–,8.05 µM (active)
C=C(C)[C@H]1CC=C(C)C(=O)C1,inactive,–
IC(I)I,inactive,–

SMILES,outcome,AC50
CC(CN=Cc1ccccc1O)N=Cc1ccccc1O (stereo not given),inactive,–
CCCCCC(C=O)=Cc1ccccc1,–,28.8 µM (active)
CCCCCCCCCCCCCCCC(=O)OC/C=C(C)/C=C/C=C(C)/C=C/C1=C(C)CCCC1(C)C,inactive,–
O=C1OC2(c3ccccc31)c1ccc(O)c(Br)c1Oc1c2ccc(O)c1Br,–,20 µM (active)
Cc1cc(CCC(=O)OCCOCCOCCOC(=O)CCc2cc(C)c(O)c(C(C)(C)C)c2)cc(C(C)(C)C)c1O,inactive,–
CS(=O)(=O)OCCCCOS(C)(=O)=O,inactive,–
COc1cc(Cl)c(OC)cc1N,inactive,–
CCCCCCC(CO)CCCC (stereo not given),–,32.9 µM (active) and 36.2 µM (active)
CC1(C)C2=CCCC(C)(C)[C@]23CC[C@H]1C3,–,20 µM (active)
O=CN1CCOCC1,inactive,–
CC=Cc1ccc(OCC)c(O)c1,inactive,–
C=C(C)C(=O)OCCOCCOCCOC(=O)C(=C)C,inactive,–
CN(C)C(=O)Nc1ccc(Oc2ccc(Cl)cc2)cc1,inactive,–
CC(=O)C1(C)CC2=C(CCCC2(C)C)CC1C (stereo not given),–,10.3 µM (active)
COc1ccc(CCN2CCC(Nc3nc4ccccc4n3Cc3ccc(F)cc3)CC2)cc1,inactive,–
C1=CC2C3C=CC(C3)C2C1 (stereo not given),inactive,–
c1ccc(Oc2ccccc2)cc1,–,30.7 µM (active)
CC(C)(N=C=O)c1cccc(C(C)(C)N=C=O)c1,inactive,–
CC(=O)c1c(C)c([N+](=O)[O-])c(C(C)(C)C)c([N+](=O)[O-])c1C,inactive,–
CC1(C)CCC[C@]2(C)[C@H]3CCO[C@]3(C)CC[C@@H]12,–,33.9 µM (active) and 30.7 µM (active)
